Only a selection was taken, and hits are over-represented in it overall.
KDM5B inhibitor: inhibitors of human KDM5B histone demethylase; Q9UGL1; hit rate 2.6% among 220,000; AID 1347165; KDM5B demethylase, FDH-coupled NADH fluorescence (FDH is formaldehyde dehydrogenase); Potency, µM (highest dose often 57.7 µM), actives largely listed as inhibitors; active = well fitted inhibition curve with a large enough effect; note: 0% is about no effect; nearly all actives have a fitted effect of over 70% in size
Target sequence (Q9UGL1 whole entry, looked up): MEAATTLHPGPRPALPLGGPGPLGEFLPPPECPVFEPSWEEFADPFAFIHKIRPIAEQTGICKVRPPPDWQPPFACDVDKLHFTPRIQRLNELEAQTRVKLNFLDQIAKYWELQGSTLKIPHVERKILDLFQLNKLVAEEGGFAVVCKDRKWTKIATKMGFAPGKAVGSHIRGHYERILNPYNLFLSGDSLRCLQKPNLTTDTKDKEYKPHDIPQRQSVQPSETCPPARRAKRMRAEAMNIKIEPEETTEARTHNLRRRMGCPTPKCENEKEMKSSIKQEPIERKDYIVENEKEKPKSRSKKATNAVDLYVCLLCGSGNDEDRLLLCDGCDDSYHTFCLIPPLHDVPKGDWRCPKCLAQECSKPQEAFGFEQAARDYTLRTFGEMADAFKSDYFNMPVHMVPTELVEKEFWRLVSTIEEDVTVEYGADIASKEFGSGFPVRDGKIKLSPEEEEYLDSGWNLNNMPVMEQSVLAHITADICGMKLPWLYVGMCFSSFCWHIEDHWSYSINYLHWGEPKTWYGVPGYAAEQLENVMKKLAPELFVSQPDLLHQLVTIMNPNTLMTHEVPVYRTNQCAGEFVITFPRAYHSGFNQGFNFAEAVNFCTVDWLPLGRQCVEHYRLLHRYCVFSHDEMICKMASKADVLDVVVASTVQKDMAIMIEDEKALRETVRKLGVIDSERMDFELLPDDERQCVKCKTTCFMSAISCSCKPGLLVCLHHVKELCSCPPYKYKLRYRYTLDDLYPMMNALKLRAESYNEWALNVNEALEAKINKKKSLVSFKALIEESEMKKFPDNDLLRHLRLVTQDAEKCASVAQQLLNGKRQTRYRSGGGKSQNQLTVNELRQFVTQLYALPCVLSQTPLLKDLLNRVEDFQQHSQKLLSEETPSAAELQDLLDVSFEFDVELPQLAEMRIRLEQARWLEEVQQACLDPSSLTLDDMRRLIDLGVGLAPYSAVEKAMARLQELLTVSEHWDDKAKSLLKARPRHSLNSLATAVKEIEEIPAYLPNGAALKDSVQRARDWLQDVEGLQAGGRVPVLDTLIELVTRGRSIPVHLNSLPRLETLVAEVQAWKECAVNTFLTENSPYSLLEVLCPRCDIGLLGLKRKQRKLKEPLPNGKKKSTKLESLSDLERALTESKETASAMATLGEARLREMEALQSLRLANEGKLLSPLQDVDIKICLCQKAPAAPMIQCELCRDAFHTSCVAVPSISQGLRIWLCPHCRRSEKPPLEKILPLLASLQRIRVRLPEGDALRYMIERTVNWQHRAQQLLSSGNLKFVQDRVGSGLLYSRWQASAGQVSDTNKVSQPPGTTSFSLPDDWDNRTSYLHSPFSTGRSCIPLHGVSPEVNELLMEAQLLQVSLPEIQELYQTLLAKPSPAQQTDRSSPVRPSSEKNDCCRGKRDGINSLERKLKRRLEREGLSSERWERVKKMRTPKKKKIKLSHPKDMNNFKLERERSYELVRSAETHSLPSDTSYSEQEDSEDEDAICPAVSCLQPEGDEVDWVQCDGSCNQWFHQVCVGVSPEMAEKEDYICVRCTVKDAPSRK
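Compound dilutions met 200 nM (final) KDM5BΔAP for 10 min at room temperature before substrate addition. The substrate mix held 12.5 µM H3K4me3 with cofactors 25 µM α-ketoglutarate and 50 µM Fe²⁺. NADH signal gain over 30 min defined activity.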
* marks the source's active call; other numbers are inactive results; i = inactive. Potency is the fitted concentration of half-maximal effect.

SMILES | KDM5B inhibitor
COc1cccc(CC(=O)NCC2CCCCC(=O)N2)c1 (stereo not given) | i
COc1ccc2[nH]c(C(=O)N3CCc4ccccc4C3)c(C)c2c1 | i
COC(=O)c1c(SCC(=O)Nc2ccc(Cl)cc2F)nc(=O)[nH]c1C | i
CSc1ccccc1NC(=O)c1ccc(C)s1 | i
O=C(Cc1c[nH]c2ncc(-c3ccc(F)cc3)cc12)NCc1cccnc1 | 28µM*
COc1ccc(C(=O)N2CCCC3(C2)C(=NC2CCCCC2)NC(=O)N3c2cccnc2)cc1 (stereo not given) | i
Cc1ccc(CN(C(=O)c2ccco2)c2nc3nc(C)c(Cc4ccccc4)c(=O)n3[nH]2)cc1 | i
Cc1cccc(C(C)C)c1NC(=O)COC(=O)c1ccc2ccccc2n1 | i
O=C(NS(=O)(=O)Cc1ccccc1)c1cccc(F)c1 | i
CCn1cc(-c2ccncc2)cc1C(=O)NCc1ccc(SC)cc1 | i
O=C(CCn1ccn2nc3c(c2c1=O)CCCC3)NCc1ccc(F)c(Cl)c1 | i
O=C(CCCc1nc2ccccc2o1)NCc1ccc(Cl)cc1 | i
CCOC(=O)c1noc2nc(C)n(CC(=O)Nc3cc(OC)ccc3OC)c(=O)c12 | i
CC(C)CCN1CCC(N2CCN(S(=O)(=O)c3ccc(CC(C)C)cc3)CC2)C1=O (stereo not given) | i
COc1cccc(-c2nc(CS(=O)(=O)CC(=O)Nc3ccc(F)cc3F)c(C)o2)c1 | i
COc1ccc(-c2cc(C[C@H]3CNCC[C@H]3CC(=O)NCc3ccc4c(c3)OCO4)no2)cc1 | i
Cc1ocnc1C(=O)NC1CC(c2nnc(Cn3cccn3)n2C)C1 (stereo not given) | i
CN1CCN(c2ccc3ncc(Nc4ccc(OC(F)(F)F)cc4)n3n2)CC1 | 32µM*
O=C(Nc1nccs1)C1CC(=O)N(c2n[nH]c3cccc(F)c23)C1 (stereo not given) | i
COc1ccccc1CCN1CNc2c(c(=O)[nH]c(=O)n2-c2ccccc2OC)C1 | i
CCCCN1C(=O)C(=O)N(Cc2ncc(-c3ccc(F)cc3)o2)C1=O | i
O=C(NC1CC1)c1ccc2ccnn2c1 | 32µM*
c1cncc(CN2CCCCC2c2nc(CCOCC3CCOCC3)no2)c1 (stereo not given) | i
CN(CC[C@H]1CN(C(=O)c2cccs2)CC[C@H]1CC(=O)O)c1ccccc1 | i
COc1cc(OC)c(/C=C(/C#N)c2cccc(C(F)(F)F)c2)c(OC)c1 | i
SMILES | KDM5B inhibitor
CC(=O)Nc1ccc(NC(=O)c2cc(=O)c(OCc3ccccc3F)co2)cc1 | i
Nc1ccc(Br)cc1-c1ccccc1 | i
O=C(CSc1nc2nc[nH]c2c(=O)[nH]1)NCc1ccccc1Cl | i
C#CCN(C)Cc1nc(C2(O)CCN(CC3CCCCC3)CC2)cs1 | i
Cc1[nH]c2ccccc2c1C1c2ccccc2C(=O)N1CC(=O)N1CCN(C)CC1 (stereo not given) | i
CC(=O)c1ccc(NC(=O)N2C[C@@H]3C[C@H](C2)c2ccc(NC(=O)Nc4cccc(C#N)c4)c(=O)n2C3)cc1 | i
COCCNC(=O)C1(C)CN(Cc2ccccc2)Cc2ccc(N3CCOCC3)nc21 (stereo not given) | 32µM*
Cc1noc(C)c1CC(=O)N[C@@H]1CN(C2CCOCC2)C[C@H]1CN(C)C | i
O=C(c1ccc2cc[nH]c2c1)N1CCc2c(nc3cc(-c4ccccc4)[nH]n3c2=O)C1 | 28µM*
COc1ccc2c(-c3ccccc3)cc(SCC(=O)NC3CC3)nc2c1 | i
Cc1cnc2c(S(=O)(=O)N3CCCCC3C(N)=O)cccc2c1 (stereo not given) | i
Cc1ccc(C2=NN(C(=O)Cn3nnc(-c4ccc(C(N)=O)cc4)n3)C(c3ccco3)C2)cc1 (stereo not given) | i
CC(/C=N/O)=N/N=C(C)\C=N\O | i
COc1ccc2[nH]c3c(c2c1)CCNC31CCN(C(=O)c2ocnc2C)CC1 | i
CC(C)C[C@@H](NC(=O)[C@@H]1C[C@@H](NS(=O)(=O)c2cn(C)cn2)CCN1C(=O)COCC(=O)O)C(N)=O | i
O=Cc1cc(Cl)cc(Cl)c1O | i
O=C(c1cc2n(n1)CC(c1ccc(Cl)cc1)OC2)N1CCN(c2ccccc2Cl)CC1 (stereo not given) | i
O=C(CCc1c[nH]c2ccccc12)Nc1ccccc1OC(F)F | i
Cc1noc2c(N(C)C)cc(-c3cccnc3)nc12 | i
Cc1cccc(NC(=O)Nc2ccc(C)n(CC(=O)O)c2=O)c1 | 20µM*
O=C(CCc1nc2sc3c(c2c(=O)[nH]1)CCC3)NCc1ccccc1OC(F)(F)F | i
COc1ccc(C(=O)NC2CC2)cc1 | i
O=C1CCN(S(=O)(=O)c2cccc(F)c2)CCCCCCN1 | i
O=C(COC(=O)CCC(=O)c1ccc(Cl)cc1)NC1CCCCCCC1 | i
O=C(NCC(F)(F)F)C1CCCN(c2nc3ncccc3o2)C1 (stereo not given) | 22µM*
SMILES | KDM5B inhibitor
COc1ccc(CN2CCn3c(nnc3C3CCNCC3)C2)cc1 | i
O=C(c1ccc2nc(-c3ccc(F)cc3)cn2c1)N1CCC(F)CC1 | 28µM*
COCc1ncc(C)n1CC1CCN(C(=O)CCc2ccc(OC)cc2)CC1 | i
COc1cccc(-c2cn3c(n2)N(C(=O)Cn2ccnc2C)CCC3)c1 | i
CC(=O)N1CC2(CCN(CC3CC3)C2)Cc2ccccc21 (stereo not given) | i
N#CC(C(=O)NCc1ccccc1)=C1CCCCC1 | i
Cc1ccccc1CN1CC[C@H](c2nnc(-c3ccc(N(C)C)cc3)o2)C1 | 32µM*
Cc1cc(C)cc(NC(=O)c2cc3n(n2)CC(c2ccc(Cl)cc2)OC3)c1 (stereo not given) | 25µM*
CC(=O)N1CCCC1C(=O)Nc1ccc(-c2nc3ccccc3o2)cc1 (stereo not given) | 28µM*
C=CC[N+](CC)(CC)CC#Cc1ccccc1 | i
CCNc1c(NC(=O)Nc2ccccc2Cl)c(=O)oc2ccccc12 | i
CCOc1ccccc1NC(=O)N(C)Cc1nc(-c2ccccc2C)oc1C | i
COC(=O)C1CCN(Cc2cc(=O)oc3ccc(O)cc23)CC1 | i
Cc1ccc2c(n1)N(C)[C@H](CO)CCN(Cc1ccc(F)cc1)C2 | 35µM*
COc1ccc(C)cc1Nc1c2c(nc3ccccc13)CCC2 | i
COc1cc(OC)cc(C(=O)N2CCN(C(=O)c3cccs3)CC2)c1 | i
O=C(Nc1ccccc1)N1CCN(C2CCNCC2)C(=O)C1 | i
O=C(c1cncc(Br)c1)N1CCCC(Cc2nc(C3CCOCC3)no2)C1 (stereo not given) | 32µM*
Cc1ccsc1C(=O)N1CCC(N2C[C@H](O)C[C@H]2C(=O)NC2CCCCC2)CC1 | i
CCC(CC)NC(=O)CSc1ccc2c(c1)OCCCO2 | i
Cc1ccc2c(C=O)c[nH]c2c1 | i
CC(C)CC(=O)Nc1ccc(C(=O)Nc2ccc(CCC(=O)O)cc2)cc1 | i
Cn1ccc2c(C(=O)NCCc3cnc[nH]3)nc(-c3cnn(Cc4ccccc4)c3)cc21 | 32µM*
CC(=O)Nc1ccc(C(=O)Nc2cnc3ccccc3c2)cc1 | i
COc1cc(CNC(=O)c2ccc3c(c2)NC(=O)CCS3)ccc1OCc1ccccc1 | i

Source: PubChem
